# High-throughput results from PubChem.
# Pf growth 48h: inhibits P. falciparum growth in the first generation, 48 h | AID 504832 | P. falciparum luciferase growth in erythrocytes, 48 h | hit rate 5.9% among 310,000 | Potency, µM (highest dose often 28.7 µM), actives largely listed as inhibitors
#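 Erythrocytes infected with P. falciparum carrying an integrated firefly luciferase reporter (2% hematocrit, 0.1% parasitemia final) were exposed to compounds in RPMI 1640 with 0.5% Albumax at 37 C, 5% CO2. Growth inhibition was scored as reduced luminescence.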
# Pf growth 96h: inhibits malaria parasite growth, 96 h | P. falciparum luciferase reporter growth, 96 h | Potency, µM (titrated, usually from 28.7 µM), most hits filed as inhibitors | hit rate 6.9% among 320,000
#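 Compounds incubated with erythrocytes infected by luciferase-expressing P. falciparum (2% hematocrit, 0.05% parasitemia final) for 96 hours, 37 C in 5% CO2. Growth inhibition scored as decreased luciferase luminescence.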
# HCMV antiviral: human cytomegalovirus inhibition. HFF cells, HCMV-luciferase reporter, 72 h; stronger effect = lower value. activity change, negative = inhibition, % at 57.5 µM. hit rate 4.5% among 410,000; in the data active = activity change below about -60%; inconclusive = no clear call, values can overlap the other calls; inactive = above about -39%
#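 Two compound doses tested in HFFs infected with HCMV-luciferase, MOI 1 PFU/cell, 72 h at 37C. Lysate luminescence read with OneGlo; data normalized against buffer-only and 10uM Salinomycin inhibitor controls.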
# HCV inh: blocks hepatitis C virus; Huh7.5.1 HCVcc-Cre infection, luciferase reporter, 44 h; Potency, µM (series often up to 41.8 µM), actives largely listed as inhibitors; hit rate 3.4% among 340,000
#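 1,000 cells/well; 4 h culture; + compound; + HCVcc-Cre (~0.5 moi); 44 h; luciferase substrate, RT 15 min; read 15 sec.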
# Numbers stand for hits; n = inactive; u = inconclusive; x = no result shown. A selection: hits, their analogues and other compounds. The true share with any hit is near 13%. Unless noted, calls follow the shape of the dose curve; as a rule, active = well fitted inhibition curve with a large enough effect; inconclusive = small, poorly fitted or top-dose-only effect, or another doubt; inactive = no such curve, though single readings can be large or run the other way.
SMILES,Pf growth 48h,Pf growth 96h,HCMV antiviral,HCV inh
C[C@H]1CN([C@@H](C)CO)C(=O)CCCn2nncc2CO[C@@H]1CN(C)S(=O)(=O)c1cccs1,x,x,n,x
Cc1cccc(Oc2ccc(NC(=O)CCC(=O)OCC(=O)c3ccc(Br)cc3)cc2)c1C,x,x,n,x
Cc1cc(NC(=O)CSc2nccn2-c2cccc(C)c2C)no1,u,8.28µM,n,11.2µM
CCCOC(=O)/C(=C\c1ccc([N+](=O)[O-])o1)NC(=O)c1ccccc1,u,0.41µM,n,14µM
COc1cc(Cl)c(C)cc1NC(=O)C1CCN(c2nc3ccccc3n3cccc23)CC1,x,x,n,x
Cc1cccc2c1nc(-c1ccccc1)n1nnnc21,n,n,-60,n
O=S1(=O)N[C@@H](Cc2ccccc2)COc2cc(NCCCN3CCOCC3)ccc21,x,x,n,x
COc1nc(N)nc(NC(=O)c2cccs2)c1N=O,x,x,-77.6,n
Cc1ccc(C(=O)NC(=C(Cl)Cl)S(=O)(=O)c2ccccc2)cc1,n,n,-70,11µM
O=[N+]([O-])c1cc(-c2nc(-c3ccncc3)no2)cc([N+](=O)[O-])c1,u,1.9µM,n,u
COc1ccc(C(C)=O)cc1COC(=O)c1ccc2c(c1)OCO2,n,u,n,n
COc1ccc(NC(=O)c2oc3ccccc3c2NC(=O)COc2ccc(F)cc2)c(OC)c1,x,x,n,x
CCNc1nc(NCc2ccccc2)nc(SCC(=O)Nc2ccccc2)n1,u,u,n,25µM
COC(=O)C1=C(c2ccc(OCc3ccccc3)cc2)C[C@@H]2CC[C@H]1N2C(=O)NCCc1ccc(F)cc1,x,x,n,x
O=C(O)C1=CC2c3ccccc3C1c1ccccc12,n,10µM,n,n
Cc1ccc(C2c3[nH]c4ccccc4c3CCN2C(=O)c2ccc(N(C)C)cc2)cc1 (stereo unspecified),x,x,n,x
COC(=O)N1CCCc2cc(S(=O)(=O)NCc3ccccc3)ccc21,x,x,n,x
CCN(CC)c1ccc(N=Cc2ccccc2[N+](=O)[O-])cc1,2.33µM,n,n,u
c1ccc(-c2cc(-c3ccncc3)nc3ccc4ccccc4c23)cc1,u,n,n,10µM
CCN(c1ccccc1)S(=O)(=O)c1nnc(NC(=O)C(C)Oc2ccccc2)s1 (stereo unspecified),x,x,n,x
Cc1cccc(C)c1NC(=O)C1(N(Cc2ccco2)C(=O)Cn2nnnc2N)CCCCC1,n,6.6µM,n,n
Cc1c(Cl)cccc1NC(=S)NCCc1ccc(C(F)(F)F)cc1,6.57µM,13.1µM,n,11.2µM
Cn1nc(-c2ccccc2)c(CSc2ccccc2)c1Cl,x,9.28µM,n,u
Cc1noc(Cn2c(=O)c3cc4c(cc3n(CC(=O)Nc3ccc(C(C)C)cc3)c2=O)OCO4)n1,x,x,n,x
COc1cc(NC(=O)Cc2cccs2)cc(OC)c1,n,10.4µM,n,u
SMILES,Pf growth 48h,Pf growth 96h,HCMV antiviral,HCV inh
C[C@@H]1CN([C@H](C)CO)C(=O)c2c(c3ccccc3n2C)-c2ccccc2CO[C@H]1CN(C)Cc1ccc(Oc2ccccc2)cc1,x,x,n,x
CCS(=O)(=O)N1Cc2ccccc2CC1C(=O)OCC(=O)N(C(C)C)C(C)C (stereo unspecified),u,9.3µM,n,n
COc1ccc(N2CCN(Cc3cc(=O)oc4cc(C)c(Cl)cc34)CC2)cc1,n,n,n,n
O=C(OCc1ccc(Br)cc1)c1cnc(Cl)c(Cl)c1,u,n,-60,n
CCc1cc(=O)[nH]c(-n2[nH]c(-c3ccccc3)cc2=O)n1,n,n,n,n
CCOC(=O)c1c(C(=O)OCC)c(C)n(CCc2ccccc2)c1C,u,9.3µM,n,n
CCOC(=O)c1ccc(CN(Cc2ccccc2C)S(=O)(=O)c2ccc(F)c(C)c2)cc1,x,x,n,x
O=[N+]([O-])c1cc(-c2nc(-c3ccncc3)no2)ccc1Cl,n,n,-64,n
COc1cccc(CNC(=O)c2nn(-c3ccc(C)cc3)c(=O)c3c2c2ccccc2n3C)c1,x,x,n,x
COC(=O)Cc1cc(=O)[nH]c(/N=C(\N)Nc2ccc(C(C)C)cc2)n1,n,0.83µM,u,n
CC(C)N1C(=O)c2ccccc2C1C(=O)NC1CCCCCC1 (stereo unspecified),n,0.74µM,n,n
O=C(c1ccccc1Sc1cccc2ccccc12)N1CCOCC1,10.4µM,u,n,u
Cc1ccc(CN(Cc2cc3cccc(C)c3[nH]c2=O)C(=S)NCCCN(C)C)cc1,u,n,u,35µM
COc1cc(C[C@@H]2C(=O)OC[C@H]2Cc2ccc(OC)c(OC)c2)ccc1O,n,n,-90,u
Cc1ccc2c(CC(=O)N(Cc3ccc(N(C)C)cc3)Cc3ccco3)coc2c1C,x,x,n,x
